AmpC no deterg: inhibitors of E. coli AmpC beta-lactamase without detergent | P00811 | AmpC nitrocefin hydrolysis, absorbance 480 nm, 0.0001% Triton | Potency, µM (top dose mostly 57.1 µM), for inactives: top-dose activity change, negative = inhibition, most hits filed as inhibitors | 330,000 tested, 0.52% active | AID 485341;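 also: plate controls were no compound for no effect and no enzyme for full effect; nearly all actives have a fitted effect of over 20% in size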
Target sequence (P00811 whole entry, looked up): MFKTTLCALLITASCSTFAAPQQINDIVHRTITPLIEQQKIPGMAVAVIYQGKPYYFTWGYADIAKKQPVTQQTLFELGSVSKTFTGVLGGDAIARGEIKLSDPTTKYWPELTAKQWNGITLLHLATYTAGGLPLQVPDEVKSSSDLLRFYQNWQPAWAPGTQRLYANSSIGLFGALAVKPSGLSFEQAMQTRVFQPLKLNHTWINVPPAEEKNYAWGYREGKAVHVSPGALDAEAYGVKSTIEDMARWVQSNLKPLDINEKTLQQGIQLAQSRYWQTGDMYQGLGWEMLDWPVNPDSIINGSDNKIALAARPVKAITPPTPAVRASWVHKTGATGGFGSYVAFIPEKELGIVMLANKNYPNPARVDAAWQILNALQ
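20 mM phosphate pH 7.0 + 0.01% (detergent screen) or 0.0001% Triton X-100; 5.3 nM AmpC reagent; cpd preinc 15 min RT; nitrocefin (800 uM stock) to start; A480 q20 s × 4 min; Activity was normalised to no-enzyme and no-compound control wells.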
Sm TGR inh: inhibitors of Schistosoma mansoni thioredoxin glutathione reductase | Q962Y6 | Potency, µM (titrated, usually from 114 µM), without a hit: at the top dose activity change, negative = inhibition, hits mostly inhibitors | purified TGR, DTNB reduction, TNB absorbance 405 nm | 360,000 tested, 3% active; also: % is scaled to controls: 0 for no effect and ±100 for the full control effect; nearly all actives have a fitted effect of over 60% in size
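First, TGR (20 nM dispensed) and NADPH were mixed with compound. Second, a 15 min room-temperature incubation followed. Third, further NADPH and then DTNB were added to start the reaction. Finally, TNB absorbance was monitored kinetically.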
SARS PLpro yeast: SARS-CoV PLP inhibition in yeast | S. cerevisiae expressing SARS-CoV PLpro, growth rescue | Potency, µM (doses to about 32.9 µM), inactives show top-dose activity, positive = growth rescue, most hits filed as activators | 330,000 tested, 0.19% active | AID 485353; calls by dose curve; also: 0% is about no effect; nearly all actives have a fitted effect of over 55% in size
Pf growth 48h: P. falciparum growth inhibition at 48 hours (one generation); 310,000 tested, 5.9% active; Potency, µM (titrated, usually from 28.7 µM), for inactives: top-dose activity change, negative = inhibition, usual class: inhibitors; P. falciparum luciferase growth in erythrocytes, 48 h; also: % is scaled to controls: 0 for no effect and ±100 for the full control effect
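In quantitative HTS format, infected erythrocytes bearing luciferase-reporter parasites were treated for a single generation at 37 C. Luminescence after adding detection reagent served as the growth measure.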
AmpC inh detg: blocks E. coli AmpC beta-lactamase in detergent assay | P00811 | AmpC hydrolysis of nitrocefin, absorbance 480 nm, 0.01% Triton | Potency, µM (top dose mostly 114 µM), for inactives: at the highest dose activity change, negative = inhibition, actives largely listed as inhibitors | 370,000 tested, 0.041% active;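 also: 0% = no-compound wells and -100% = no-enzyme wells; nearly all actives have a fitted effect of over 25% in size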
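20 mM phosphate pH 7.0 + 0.01% (detergent screen) or 0.0001% Triton X-100; 5.3 nM AmpC reagent; cpd preinc 15 min RT; nitrocefin (800 uM stock) to start; A480 q20 s × 4 min; Activity was normalised to no-enzyme and no-compound control wells.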
Pf growth 96h: P. falciparum growth inhibition at 96 hours. P. falciparum luciferase reporter growth, 96 h. Potency, µM (series often up to 28.7 µM), inactives show top-dose activity change, negative = inhibition, hits mostly inhibitors. 320,000 tested, 6.9% active. AID 504834; also: % is scaled to controls: 0 for no effect and ±100 for the full control effect
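Plates of compound plus infected erythrocytes (2% hematocrit, 0.05% parasitemia final) incubate 96 hours, 37 C, 5% CO2. Detection reagent added; reduced luminescence from the parasites' luciferase reporter flags inhibition.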
Starred values were filed as active, the others as inactive; ? = inconclusive; nt = no result given; [ ] = another dose, or the depositor's remark. The list is not random: actives were taken first. Their share in the collection is about 12%. Unless noted, calls follow the shape of the dose curve; as a rule, active = well fitted curve in the direction sought with a large enough effect; inconclusive = small, poorly fitted or top-dose-only effect, or another doubt; inactive = no such curve, though single readings can be large; an effect the other way counts as inactive or inconclusive. Potency is read from the fitted curve at half-maximal effect.

SMILES	AmpC no deterg	Sm TGR inh	SARS PLpro yeast	Pf growth 48h	AmpC inh detg	Pf growth 96h
Cc1ccc(N(C(=O)Cc2c[nH]c3ccccc23)C(C(=O)NC2CCCCC2)c2ccco2)cc1 (configuration not stated)	?	-2.3%	-4.0%	10.4µM*	-2.0%	?
Cc1ccc(NC(=O)C(C)SCc2nc3sc(C)c(C)c3c(=O)[nH]2)nc1 (configuration not stated)	-9.3%	-1.1%	nt	5.0%	-2.7%	7.2%
O=P(Cc1ccccc1)(c1ccccc1)c1ccccc1	-16.2%	5.4%	21.2%	0.0%	0.3%	1.4%
CCc1ccc(-n2c(=O)c3sc4ccccc4c3n(CC(=O)NCc3ccccc3)c2=O)cc1	nt	0.9%	nt	nt	-8.7%	nt
Cc1c(CN2CCc3c([nH]c4ccccc34)C2C2CCCCC2)cnn1C (configuration not stated)	19.4%	-33.1%	1.5%	?	0.0%	5.86µM*
Cc1cccc(C(=O)OCC(=O)N2CCCC2=O)c1O	-9.5%	-9.4%	-4.0%	-12.9%	1.2%	?
CS(=O)(=O)N(CC(=O)N1CCCC1)Cc1ccc(F)cc1	-4.5%	39.8µM*	1.4%	42.1%	-1.5%	?
Cc1sc2ncnc(NCc3ccco3)c2c1C	-22.8%	-35.0%	-4.3%	-5.5%	?	9.28µM*
COc1cc(Br)cc(Br)c1OCC(=O)N/N=C/c1c(C)n(C)n(-c2ccccc2)c1=O	12.0%	0.0%	1.9%	5.4%	?	-16.7%
CC(C)CN(CCNC(=O)CN1C(=O)COc2ccc(S(=O)(=O)N3CCC(C)CC3)cc21)CC(C)C	-4.1%	25.6%	4.3%	?	2.7%	11.7µM*
O=C(c1ccncc1)N1c2ccccc2Sc2ccccc21	14.4%	-6.6%	-9.3%	-6.5%	2.4%	11.2%
CC1N(C)c2cc(NC(=O)c3ccco3)c(P(=O)(Nc3ccc([N+](=O)[O-])cc3)N3CCOCC3)cc2C1(C)C (configuration not stated)	225.1%	-0.2%	-2.3%	5.86µM*	1.3%	9.28µM*
CC(=O)c1cccc(NC(=O)CSc2nc(=O)n(Cc3ccco3)c3c2CCC3)c1	nt	-26.6%	nt	nt	2.2%	nt
Cc1ccc(NC(=S)N/N=C2/CCCCc3ccccc32)cc1	?	0.9%	-2.9%	?	-11.4%	11.7µM*
Cc1nn(-c2ccccc2)c(N2CCCCC2)c1/C=N/O	-19.5%	0.4%	0.3%	-16.5%	2.6%	6.1%
O=C(COc1ccc(Cl)cc1)NCCCn1ccnc1	-1.4%	-0.3%[11.4 µM]	?	nt	-13.3%	19.4%
COc1ccc(N2CCN(C(=O)CS(=O)(=O)c3cccc4nsnc34)CC2)cc1	nt	50.1µM*	nt	nt	-6.7%	nt
O=C(Nc1nccs1)c1cc2sccc2n1Cc1ccc(F)cc1	22.4µM*	0.3%	0.3%	13.1µM*	-9.8%	-9.2%[5.75 µM]
Cn1c(=O)n(Cc2ccc(F)cc2)c(=O)c2c1nc1n2CCN1Cc1ccco1	60.7%	-5.6%	0.6%	?	-6.0%	?
CC1=C(c2ccc(C(C)C)cc2)S(=O)(=O)N=C1N1CCN(c2ccccc2F)CC1	nt	-1.6%	nt	nt	28.0%	nt
Cc1cccc(N2CCN(S(=O)(=O)c3cn(C)c(C)n3)CC2)c1C	nt	1.4%	nt	nt	-0.8%	nt
S=C(Nc1ccc(Cl)cc1)NC1CC2CCC(C1)N2Cc1ccccc1 (configuration not stated)	-11.3%	-30.7%	-0.7%	3.29µM*	-1.1%	21.6%
S=C(NCCCn1ccnc1)Nc1ccc(Cl)cc1Cl	-10.1%[2.29 µM]	31.6µM*	0.3%	?	-5.5%	158.5%
O=C(Nc1cnn(Cc2ccccc2)c1)c1nc2ncccn2n1	-6.3%	0.0%	10.4%	84.0%	-5.5%	2.62µM*
O=C(NCc1ccc(C(F)(F)F)cc1)C12CN(Cc3ccccc3)CC1C(c1cccc([N+](=O)[O-])c1)=NO2 (configuration not stated)	-21.1%	4.4%	2.9%	9.28µM*	-3.4%	9.28µM*
SMILES	AmpC no deterg	Sm TGR inh	SARS PLpro yeast	Pf growth 48h	AmpC inh detg	Pf growth 96h
Cc1cc(-c2ccccc2)nc2cc(C(=O)Nc3cc(C(F)(F)F)ccc3Cl)nn12	nt	-0.3%	nt	nt	13.0%	nt
CCc1ccc(NC(=S)NC2CC3CCC(C2)N3Cc2ccco2)cc1 (configuration not stated)	-16.0%	-19.3%	6.8%	?	-11.6%	0.0%
Nc1ccccc1-c1nc2ccccc2s1	-13.8%	nt	-1.7%	68.3%	-10.2%	9.28µM*
COc1ccc(CCNC(=O)Cn2cccc2C(=O)c2ccccc2C)cc1OC	53.3%	1.8%	-9.1%	-27.4%	?	9.28µM*
CC(=O)c1ccc(-c2ccc(C(=O)N3CCC(C(N)=O)CC3)o2)cc1	-19.7%	-23.1%	4.9%	42.7%	-11.5%	97.7%
CCC(C)(C)NC(=O)C(c1cccn1C)N(Cc1ccccc1)C(=O)Cn1nnc2ccccc21 (configuration not stated)	0.4%	-8.2%	2.3%	-5.4%	?	-23.4%
Cc1cc(C(=O)NCC(=O)OC(C(=O)Nc2cc(C(F)(F)F)ccc2Cl)c2ccccc2)ccc1[N+](=O)[O-] (configuration not stated)	-16.3%	10.3%	-3.2%	nt	-9.0%	?
CCCN1CCN(C(=O)c2cc3c(s2)-c2ccccc2OC3)CC1	118.8%	-10.2%	-6.1%	49.2%	?	24.0%
CC1CC(C)CN(C(=O)Cn2c(=O)n(CCCCC(=O)NC3CCCC3)c(=O)c3ccccc32)C1 (configuration not stated)	-23.2%	28.2µM*	3.2%	-19.8%	?	12.6%
Cc1noc(NS(=O)(=O)c2ccc(NC(=O)CCn3c(=O)oc4ccccc43)cc2)c1C	-6.5%	15.8µM*	-20.8%	11.8%	-5.1%	0.0%
O=C(NNc1cccc(Cl)n1)Nc1ccccc1	-20.2%	-21.4%	-0.2%	13.0%	?	107.3%
Cc1sc(NC(=O)Cn2[nH]c(=O)c3ccccc3c2=O)nc1-c1ccccc1	9.6%	-10.7%	12.1%	?	-10.7%	11.7µM*
COc1ccc(OC)c(/C=C2\S/C(=N/NC(=O)c3ccc4ccccc4c3)NC2=O)c1	-28.5%	-1.6%	?	6.7%	?	6.57µM*
CN(C)c1nnnn1Cc1ccccc1	-7.2%	-6.1%	0.0%	26.7%	-0.8%	17.0%
CCc1sc(C(C2C(=O)CC(C)(C)CC2=O)C2C(=O)CC(C)(C)CC2=O)cc1[N+](=O)[O-]	-30.3%	3.98µM*	-0.2%	6.6%	-3.0%	24.9%
CCOc1ccc(OCC)c(NC(=O)C2C3C=CC(O3)C2C(=O)NCc2ccco2)c1 (configuration not stated)	3.2%	50.1µM*	-3.7%	-12.6%	3.8%	34.6%
O=C(NC1CCN(C(=O)N2c3ccccc3Sc3ccccc32)CC1)c1ccco1	18.0%	-9.7%	-7.1%	1.65µM*	-12.0%	?
Cc1ccc(N(C(=O)Cn2nnc3ccccc32)C(C(=O)NCc2ccco2)c2ccc(C)o2)cc1 (configuration not stated)	-9.1%	?	-2.3%	13.1µM*	?	?
NS(=O)(=O)c1ccc(NC(=O)CCn2c(=O)oc3ccccc32)cc1	nt	-1.6%	nt	nt	0.1%	nt

High-throughput results as filed in PubChem BioAssay.
